About 83,000 compounds went through this panel and 20% of them were active in at least one assay; those are over-represented in the sample as a whole.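 Single-concentration screen, 48 h exposure, 96-well plates. Endpoint: percent growth. Below 10 = active.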 A number with no mark means an inactive call.
Each molecule was assayed on T-47D breast (assay: NCI-60 one-dose screen, 48 h (100 = growth as untreated, 0 = no growth, -100 = all killed)). Details: 10 µM unless noted.

| Structure (SMILES) | growth [%] |
| --- | --- |
| O=C1NCCS(=O)(=O)/C1=C\C=C\c1cccc(C(F)(F)F)c1 | 22.6 |
| COC(=O)c1cc(-c2ccc(OC)c(OC)c2)[nH]c1N/N=C/c1c(Cl)cccc1Cl | 40.9 |
| Oc1cccc(-c2nc(-c3n[nH]c(=S)n3-c3ccccc3)cc3c2[nH]c2ccccc23)c1 | 47.7 |

The molecules below were run on BT-549 breast in the same assay as above. Details: 10 µM unless noted.

| Structure (SMILES) | growth [%] |
| --- | --- |
| Cc1c(C(=O)C(SC(=S)N2CCOCC2)SC(=S)N2CCOCC2)nnn1-c1ccc([N+](=O)[O-])cc1 | 92.5 |
| CC(=O)Cc1nsc(NC(=O)c2cc(-c3cc(Cl)ccc3Cl)oc2C)n1 | 102 |
| COc1cc2ncnc(Nc3ccc(S(=O)(=O)Nc4cc(C)on4)cc3)c2cc1OCCCN1CCOCC1 | 91.6 |
| O=C(c1ccc(F)cc1)C1CCN(CCn2c(=O)[nH]c3ccccc3c2=O)CC1 | 107 |
| C=CCNc1ccc2c3c(cccc13)C(=O)N(CC=C)C2=O | 98.4 |
| COC(CCP(=O)(c1ccccc1)c1ccccc1)(C(=O)c1ccccc1)c1ccccc1 (configuration not stated) | 60.4 |
| COc1cc2c(c(OC)c1OC)C(=O)CC(c1cccc(C(=O)Nc3ccc(Br)cc3)c1)O2 (configuration not stated) | 34 |
| COc1cc(-c2ccc(-c3ccc(C(=N)N)s3)s2)cc(OC)c1OC | 61.7 |
| [2H]C([2H])([2H])Oc1ccc(/C=C/C(=O)/C=C(/C=C/c2ccc(OC([2H])([2H])[2H])c(OC([2H])([2H])[2H])c2OC([2H])([2H])[2H])OB(F)F)c(OC([2H])([2H])[2H])c1OC([2H])([2H])[2H] | 78.6 |
